Screen size: about 5,500 compounds; about 2,000 (36%) were called active. Another 18% or so got no clear call; they are omitted. Cut-off read from the data, not from the text of the source: active = normalized growth mostly below about 0.91 (no sharp cut-off); inconclusive = no clear call, values can overlap the other calls; inactive = mostly above about 0.92. The list shows a part of the results.
Test: chemical genetic growth profiling, strain panel (AID 1159580);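 note: tested at 20 µM; growth read once vehicle control cultures reached saturation at 30 °C; 1 = growth at the plate median or of vehicle wells; lower values mean less growth of the strain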
Conditions: growth OD

Measured: normalized growth

Cc1ccc(C(=O)c2ccc(CC(=O)O)n2C)cc1
inactive: S. cerevisiae deletion strains, locus YJR075W, strain HOC1, stronger effect = lower value 1.02 | S. cerevisiae deletion strains, locus YKL009W, strain mrt4, stronger effect = lower value 0.958 | S. cerevisiae deletion strains, locus YKL068W, stronger effect = lower value 0.99 | S. cerevisiae deletion strains, locus YKL085W, strain MDH1 (second series), stronger effect = lower value 0.98 | S. cerevisiae deletion strains, locus YKL085W, strain MDH1, stronger effect = lower value 0.98 | S. cerevisiae deletion strains, locus YKL160W, strain elf1, stronger effect = lower value 1.01 | S. cerevisiae deletion strains, locus YKL190W, strain CNB1, stronger effect = lower value 0.996 | S. cerevisiae deletion strains, locus YKR001C, strain vps1, stronger effect = lower value 0.946 | S. cerevisiae deletion strains, locus YKR026C, strain gcn3, stronger effect = lower value 1.01 | S. cerevisiae deletion strains, locus YKR091W, strain srl3, stronger effect = lower value 1 | S. cerevisiae deletion strains, locus YLL001W, strain dnm1, stronger effect = lower value 0.981 | S. cerevisiae deletion strains, locus YLL026W, stronger effect = lower value 1.01 | S. cerevisiae deletion strains, locus YLL041C, strain sdh2, stronger effect = lower value 1 | S. cerevisiae deletion strains, locus YLR027C, strain aat2, stronger effect = lower value 1.02 | S. cerevisiae deletion strains, locus YLR039C, strain RIC1, stronger effect = lower value 0.996 | S. cerevisiae deletion strains, locus YLR058C, strain SHM2, stronger effect = lower value 1 | S. cerevisiae deletion strains, locus YLR102C, strain apc9, stronger effect = lower value 0.973 | S. cerevisiae deletion strains, locus YLR113W, strain HOG1, stronger effect = lower value 0.991 | S. cerevisiae deletion strains, locus YLR221C, strain rsa3, stronger effect = lower value 0.971 | S. cerevisiae deletion strains, locus YLR258W, strain gsy2, stronger effect = lower value 1.01 | S. cerevisiae deletion strains, locus YLR262C, strain YPT6 (second series), stronger effect = lower value 0.994 | S. cerevisiae deletion strains, locus YLR262C, strain YPT6, stronger effect = lower value 1 | S. cerevisiae deletion strains, locus YLR268W, strain sec22, stronger effect = lower value 0.918 | S. cerevisiae deletion strains, locus YLR320W, strain mms22, stronger effect = lower value 0.958 | S. cerevisiae deletion strains, locus YLR330W, strain CHS5, stronger effect = lower value 1 | S. cerevisiae deletion strains, locus YLR342W, strain FKS1 (second series), stronger effect = lower value 0.997 | S. cerevisiae deletion strains, locus YLR342W, strain FKS1, stronger effect = lower value 1.02 | S. cerevisiae deletion strains, locus YLR357W, strain rsc2, stronger effect = lower value 1.02 | S. cerevisiae deletion strains, locus YLR370C, strain arc18, stronger effect = lower value 1 | S. cerevisiae deletion strains, locus YLR371W, strain rom2, stronger effect = lower value 0.978 | S. cerevisiae deletion strains, locus YLR384C, strain iki3, stronger effect = lower value 1.01 | S. cerevisiae deletion strains, locus YLR418C, strain cdc73, stronger effect = lower value 0.968 | S. cerevisiae deletion strains, locus YML016C, strain PPZ1, stronger effect = lower value 1.01 | S. cerevisiae deletion strains, locus YML032C, strain rad52, stronger effect = lower value 0.969 | S. cerevisiae deletion strains, locus YML120C, strain ndi1, stronger effect = lower value 0.982 | S. cerevisiae deletion strains, locus YML124C, strain tub3, stronger effect = lower value 0.981 | S. cerevisiae deletion strains, locus YMR058W, strain fet3, stronger effect = lower value 1.02 | S. cerevisiae deletion strains, locus YMR078C, strain ctf18, stronger effect = lower value 0.97 | S. cerevisiae deletion strains, locus YMR125W, strain sto1, stronger effect = lower value 1.01 | S. cerevisiae deletion strains, locus YMR129W, stronger effect = lower value 1.02 | S. cerevisiae deletion strains, locus YMR205C, strain PFK2, stronger effect = lower value 1.01 | S. cerevisiae deletion strains, locus YMR223W, strain ubp8, stronger effect = lower value 0.979 | S. cerevisiae deletion strains, locus YMR231W, strain pep5, stronger effect = lower value 1.01 | S. cerevisiae deletion strains, locus YMR307W, strain GAS1, stronger effect = lower value 0.991 | S. cerevisiae deletion strains, locus YNL067W, strain RPL9B, stronger effect = lower value 1 | S. cerevisiae deletion strains, locus YNL071W, strain lat1, stronger effect = lower value 1.02 | S. cerevisiae deletion strains, locus YNL153C, strain GIM3, stronger effect = lower value 1 | S. cerevisiae deletion strains, locus YNL183C, strain NPR1, stronger effect = lower value 0.928 | S. cerevisiae deletion strains, locus YNL209W, strain ssb2, stronger effect = lower value 1.02 | S. cerevisiae deletion strains, locus YNL233W, strain BNI4, stronger effect = lower value 1 | S. cerevisiae deletion strains, locus YNL248C, strain rpa49, stronger effect = lower value 1.02 | S. cerevisiae deletion strains, locus YNL250W, strain rad50, stronger effect = lower value 0.987 | S. cerevisiae deletion strains, locus YNL271C, strain bni1, stronger effect = lower value 0.968 | S. cerevisiae deletion strains, locus YNL298W, strain CLA4, stronger effect = lower value 0.95 | S. cerevisiae deletion strains, locus YNL307C, strain MCK1, stronger effect = lower value 0.956 | S. cerevisiae deletion strains, locus YNL322C, strain KRE1 (second series), stronger effect = lower value 1.03 | S. cerevisiae deletion strains, locus YNL322C, strain KRE1, stronger effect = lower value 1 | S. cerevisiae deletion strains, locus YNR049C, strain mso1, stronger effect = lower value 1 | S. cerevisiae deletion strains, locus YNR052C, strain pop2, stronger effect = lower value 0.978 | S. cerevisiae deletion strains, locus YOL006C, strain TOP1, stronger effect = lower value 0.969 | S. cerevisiae deletion strains, locus YOL012C, strain htz1 0.918 | S. cerevisiae deletion strains, locus YOL147C, strain pex11, stronger effect = lower value 0.974 | S. cerevisiae deletion strains, locus YOR001W, strain rrp6, stronger effect = lower value 0.975 | S. cerevisiae deletion strains, locus YOR061W, strain CKA2, stronger effect = lower value 1 | S. cerevisiae deletion strains, locus YOR069W, strain VPS5, stronger effect = lower value 0.997 | S. cerevisiae deletion strains, locus YOR070C, strain gyp1, stronger effect = lower value 1.02 | S. cerevisiae deletion strains, locus YOR080W, strain dia2, stronger effect = lower value 1.02 | S. cerevisiae deletion strains, locus YOR083W, strain WHI5, stronger effect = lower value 0.974 | S. cerevisiae deletion strains, locus YOR106W, strain vam3, stronger effect = lower value 1.04 | S. cerevisiae deletion strains, locus YOR136W, strain idh2, stronger effect = lower value 0.989 | S. cerevisiae deletion strains, locus YOR144C, strain elg1, stronger effect = lower value 0.979 | S. cerevisiae deletion strains, locus YOR184W, strain ser1, stronger effect = lower value 0.956 | S. cerevisiae deletion strains, locus YOR231W, strain MKK1, stronger effect = lower value 0.987 | S. cerevisiae deletion strains, locus YOR265W, strain rbl2, stronger effect = lower value 1.01 | S. cerevisiae deletion strains, locus YOR270C, strain vph1, stronger effect = lower value 0.934 | S. cerevisiae deletion strains, locus YOR290C, strain snf2, stronger effect = lower value 1.01 | S. cerevisiae deletion strains, locus YOR316C, strain cot1, stronger effect = lower value 0.974 | S. cerevisiae deletion strains, locus YPL051W, strain arl3, stronger effect = lower value 1.01 | S. cerevisiae deletion strains, locus YPL055C, strain LGE1, stronger effect = lower value 1.02 | S. cerevisiae deletion strains, locus YPL078C, strain atp4, stronger effect = lower value 0.995 | S. cerevisiae deletion strains, locus YPL106C, strain sse1, stronger effect = lower value 1.03 | S. cerevisiae deletion strains, locus YPL240C, strain hsp82, stronger effect = lower value 1.03 | S. cerevisiae deletion strains, locus YPL241C, strain CIN2, stronger effect = lower value 1 | S. cerevisiae deletion strains, locus YPL256C, strain CLN2, stronger effect = lower value 0.969 | S. cerevisiae deletion strains, locus YPR119W, strain clb2, stronger effect = lower value 0.975 | S. cerevisiae deletion strains, locus YPR141C, strain kar3, stronger effect = lower value 0.985 | S. cerevisiae deletion strains, locus YPR163C, strain tif3, stronger effect = lower value 0.984 | S. cerevisiae deletion strains, locus YPR167C, strain met16, stronger effect = lower value 0.973 | S. cerevisiae deletion strains, strain wtn01, stronger effect = lower value 0.973 | S. cerevisiae strains, strain wild type, stronger effect = lower value 1
